KB-V1 cytotox = kills drug-selected multidrug resistant KB-V1 cells; 400,000 compounds, 3.4% hits; KB-V1 MDR cells viability, CellTiter-Glo, 72 h; Potency, µM (titrated, usually from 46.1 µM), hits mostly cytotoxic; further: on the % scale 0 is the no-effect control and ±100 the full control effect; nearly all actives have a fitted effect of over 60% in size
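Cells of the MDR subline KB-V1 are plated, dosed with compound at multiple concentrations, and incubated 72 h at 37 degrees C; CellTiter-Glo is then added and luminescence read after 10 min.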
KB-3-1 tox = KB-3-1 parental cell cytotoxicity. Potency, µM (series often up to 46.1 µM), actives largely listed as cytotoxic. KB-3-1 viability, CellTiter-Glo ATP luminescence, 72 h. 400,000 compounds, 1.4% hits; further: on the % scale 0 is the no-effect control and ±100 the full control effect; nearly all actives have a fitted effect of over 60% in size
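Parental KB-3-1 adenocarcinoma cells in phenol-red-free DMEM with 10% FBS were pin-treated with compounds at several concentrations, incubated 72 h at 37 °C, and viability read by CellTiter-Glo luminescence; concentration-effect curves were fitted after normalization.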
ATXN viability = reduces viability in counter-screen for ATXN expression inhibitors; Potency, µM (titrated, usually from 56.7 µM), usual class: cytotoxic; S2 cells (HEK-293 line with an ATXN2-luciferase reporter) viability, CellTiter-Fluor protease fluorescence, 24 h; AID 651635; 400,000 compounds, 0.49% hits; further: nearly all actives have a fitted effect of over 40% in size
HT1080NT lethal = kills 2HG-producing HT-1080-NT fibrosarcoma cells | HT-1080-NT fibrosarcoma viability, CellTiter-Glo ATP luminescence, 48 h | Potency, µM (top dose mostly 46.1 µM), for the others: at the highest dose activity, negative = less viability, usual class: cytotoxic | 360,000 compounds, 1.6% hits | AID 686970;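 further: NT is the 2HG producing partner of a matched IDH1 knockdown line; 0% = DMSO-treated cells and -100% = media-only wells without cells; nearly all actives have a fitted effect of over 55% in size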
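Compounds were tested in concentration-response format on HT-1080-NT cells for 48 hours at 37 degrees C. Cell viability came from CellTiter-Glo luminescence; curves were classified by r2, response magnitude and activity.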
HT1080 IDH1KD tx = HT-1080 IDH1 knockdown cell toxicity (counter line) | HT-1080 IDH1 knockdown viability, ATP luminescence, 48 h | Potency, µM (titrated, usually from 46.1 µM), for inactives: at the top dose activity, negative = toxicity, hits mostly cytotoxic | 360,000 compounds, 2% hits | AID 686971;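 further: 0% = DMSO wells and -100% = cell-free medium wells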
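Assay cells: HT-1080 with IDH1 knockdown, 750 per well, RPMI/5% FBS. Exposure: 48 h at 37 °C following 2 h pre-incubation. Read: CellTiter-Glo luminescence; fitted concentration-response, curve class assigned.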
ATXN2 expr inh = reduces ATXN2 reporter expression in HEK-293 cells; HEK-293 ATXN2-luciferase reporter, luminescence, 24 h; 360,000 compounds, 0.72% hits; AID 1745845; Potency, µM (series often up to 57 µM), for the others: at the top dose activity change, negative = inhibition, actives largely listed as inhibitors; further: on the % scale 0 is the no-effect control and ±100 the full control effect; nearly all actives have a fitted effect of over 55% in size
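qHTS (up to 57 uM final) was run with 24 h compound exposure of reporter cells at 37 °C. Each well was multiplexed: SteadyGlo luminescence measured ATXN2-luciferase expression after a fluorogenic Gly-Phe-AFC viability readout (25 uM final).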
* marks the source's active call; other numbers are inactive results; [ ] = another dose, or the depositor's remark. A selection: hits, their analogues and other compounds. The true share with any hit is near 6.2%. The call rests on the fitted dose curve; in most records, active means well fitted curve in the direction sought with a large enough effect; inconclusive means small, poorly fitted or top-dose-only effect, or another doubt; inactive means no such curve, though single readings can be large; an effect the other way counts as inactive or inconclusive. Potency means the concentration at half of the fitted maximal effect.

Cc1ccc(C(c2c(O)cc(C)n(Cc3ccco3)c2=O)N2CCC(C)CC2)cc1 (configuration not stated) was read as KB-V1 cytotox inactive and KB-3-1 tox inactive.
Screening CCOC(=O)C1(N(CC)CC)Sc2cc(C)ccc2NC1=O (configuration not stated) returned KB-V1 cytotox 10µM*, KB-3-1 tox inconclusive, ATXN viability inactive, HT1080NT lethal inconclusive, HT1080 IDH1KD tx inconclusive and ATXN2 expr inh 63%.
For CCCCc1nn2c(=O)cc(COC(=O)c3cccc(OC)c3)nc2s1 the results were KB-V1 cytotox inconclusive, KB-3-1 tox inactive, ATXN viability inactive and ATXN2 expr inh 10%.
CCCCOc1ccc(C(=O)Nc2cccc(C)n2)cc1 was read as KB-V1 cytotox 16µM*, KB-3-1 tox inconclusive, ATXN viability inactive, HT1080NT lethal -6%, HT1080 IDH1KD tx 3% and ATXN2 expr inh 47%.
For COc1ccc(-c2nn(-c3ccccc3)cc2/C=C/C(=O)OCC(=O)Nc2ccc(C#N)cc2)cc1 the results were KB-V1 cytotox 9.2µM*, KB-3-1 tox inactive, ATXN viability inactive, HT1080NT lethal 3%, HT1080 IDH1KD tx 20% and ATXN2 expr inh -11%.
For CCN(CC)c1ccc(N=Cc2ccccc2[N+](=O)[O-])cc1 the results were KB-V1 cytotox inactive, KB-3-1 tox inactive, ATXN viability inconclusive, HT1080NT lethal -26%, HT1080 IDH1KD tx inconclusive and ATXN2 expr inh inconclusive.
Cc1ccc(NC(=S)N2CCN(CCN3C(=O)c4cccc5cccc(c45)C3=O)CC2)cc1 was read as KB-V1 cytotox 15µM*, KB-3-1 tox inactive, ATXN viability inactive, HT1080NT lethal -19%, HT1080 IDH1KD tx -3% and ATXN2 expr inh -8%.
Screening CCOc1ccc(S(=O)(=O)N2CCCCC2)cc1NC(=O)C1CSC2(C)CCC(=O)N12 (configuration not stated) returned KB-V1 cytotox inactive, KB-3-1 tox inactive, ATXN viability inactive, HT1080NT lethal -3%, HT1080 IDH1KD tx -1% and ATXN2 expr inh -6%.
For Cc1cc(N2CCN(C)CC2)ccc1NC(=O)c1c2c(nc3ccccc13)CCN(Cc1ccccc1)C2 the results were KB-V1 cytotox inconclusive, KB-3-1 tox inactive, ATXN viability inconclusive, HT1080NT lethal 5.8µM*, HT1080 IDH1KD tx 4.6µM* and ATXN2 expr inh -29%[11.3 µM].
`CC1CN(C(=O)c2ccc(Cl)c(S(=O)(=O)NCc3ccco3)c2)CC(C)O1` (configuration not stated) gave KB-V1 cytotox inactive, KB-3-1 tox inactive, ATXN viability inactive, HT1080NT lethal 0%[9.24 µM], HT1080 IDH1KD tx -2% and ATXN2 expr inh -5%.
CCOC(=O)C1CCN(C(=O)c2ccc3c(c2)N=C(CC)c2cc(C)ccc2S3)CC1 was read as KB-V1 cytotox inactive, KB-3-1 tox inactive, ATXN viability inactive and ATXN2 expr inh -28%.
`COc1ccc(C(=O)C[n+]2cc(Br)cc3ccccc32)cc1` gave KB-V1 cytotox inactive and KB-3-1 tox inactive.
`C=CCc1c(C)nc(SC)nc1Nc1ccc(C(=O)O)cc1` gave KB-V1 cytotox 21µM*, KB-3-1 tox inconclusive, ATXN viability inactive, HT1080NT lethal 3%, HT1080 IDH1KD tx inconclusive and ATXN2 expr inh -1%.
Screening O=C(N/N=C/C=C\c1ccccc1[N+](=O)[O-])c1cc(-c2ccc3ccccc3c2)n[nH]1 returned KB-V1 cytotox inactive, KB-3-1 tox inactive, ATXN viability inconclusive, HT1080NT lethal 13µM*, HT1080 IDH1KD tx 15µM* and ATXN2 expr inh -31%.
Screening Cc1ccc(NC(=O)Cn2cc(C(=O)c3cccs3)c3ccccc32)cc1C returned KB-V1 cytotox inactive, KB-3-1 tox inconclusive, ATXN viability inconclusive and ATXN2 expr inh -11%.
For C=CC[n+]1c(/C=C/c2ccc(OC(C)=O)c(OC)c2)ccc2ccccc21 the results were KB-V1 cytotox inactive, KB-3-1 tox inconclusive, ATXN viability 16µM*, HT1080NT lethal inconclusive and HT1080 IDH1KD tx inconclusive.
For Cc1ccc(NC(=O)CSc2nc(-c3ccccc3Cl)nc3cc(=O)[nH]n23)c(C)c1 the results were KB-V1 cytotox inactive, KB-3-1 tox inactive, ATXN viability inactive and ATXN2 expr inh 5%.
C/C=C\C(=O)Nc1cccc(C2=NOC3(C2)C[C@@H](C(N)=O)N(C(=O)CC(c2ccccc2)c2ccccc2)C3)c1 (some centres not stated) was read as KB-V1 cytotox inactive, KB-3-1 tox inactive, ATXN viability inconclusive, HT1080NT lethal 0%, HT1080 IDH1KD tx -2% and ATXN2 expr inh -30%.
Screening CCC1CSC(Nc2ccc(C(=O)/C=C/c3ccc(Br)cc3)cc2)=N1 (configuration not stated) returned KB-V1 cytotox inconclusive, KB-3-1 tox inactive, ATXN viability inconclusive, HT1080NT lethal inconclusive, HT1080 IDH1KD tx 18µM* and ATXN2 expr inh inconclusive.
`Cc1ccc(C)c2c1[nH]c1ccc([N+](=O)[O-])cc12` gave KB-V1 cytotox 8.2µM*, KB-3-1 tox inconclusive, ATXN viability inactive, HT1080NT lethal -25%, HT1080 IDH1KD tx inconclusive and ATXN2 expr inh -26%.
`Cc1ccc(C(=O)NCCSCc2ccccc2)cc1[N+](=O)[O-]` gave KB-V1 cytotox 21µM*, KB-3-1 tox inactive, ATXN viability inactive, HT1080NT lethal 4%, HT1080 IDH1KD tx 25% and ATXN2 expr inh 6%.
Screening CCOC(=O)c1c(C)oc2nc(C)nc(NCCc3ccc(OCC)c(OCC)c3)c12 returned KB-V1 cytotox inactive, KB-3-1 tox inactive, ATXN viability inactive and ATXN2 expr inh 1%.
CCN(CC)c1ccc(Nc2cc3n(c(=O)n2)CCc2cc(OC)c(OC)cc2-3)cc1 was read as KB-V1 cytotox inactive, KB-3-1 tox inactive, ATXN viability inactive, HT1080NT lethal 26µM*, HT1080 IDH1KD tx inconclusive and ATXN2 expr inh -1%.
Screening COC(=O)c1cc(CNC(=O)c2ccc(N(C)C)cc2)cc(NC(=O)c2ccccc2Cl)c1 returned ATXN viability inactive.
Screening COc1ccc2c(c1)C=C(CN1CCC(CO)(CCc3ccccc3)CC1)CO2 returned KB-V1 cytotox inconclusive, KB-3-1 tox inactive, ATXN viability inactive, HT1080NT lethal -8%, HT1080 IDH1KD tx -18% and ATXN2 expr inh -18%.
C=CCNC(=S)NNC(=O)c1ccc(Br)cc1 was read as KB-V1 cytotox 12µM*, KB-3-1 tox 15µM*, ATXN viability inactive, HT1080NT lethal 11%, HT1080 IDH1KD tx 4% and ATXN2 expr inh -3%.

Source: PubChem (National Center for Advancing Translational Sciences (NCATS))
